Screens: PubChem, National Center for Advancing Translational Sciences (NCATS)
Only some compounds are listed: those with a hit (about 21% of all), similar ones and a draw of the others.
CHX counter – counter-screen for Shiga toxin inhibitors: cycloheximide protein synthesis inhibition; cell reporter, cycloheximide protein synthesis inhibition counterscreen; actives 12% (n = 300,000); max response, %; AID 2314; in the data active = max response mostly above about 13%, no sharp cut-off; inactive = mostly below about 14%; also: read at 38.3 µM for the half of the compounds with a filed dose
Pf growth 48h – inhibits P. falciparum growth in the first generation, 48 h | P. falciparum luciferase growth in erythrocytes, 48 h | Potency, µM (top dose mostly 28.7 µM), most hits filed as inhibitors | actives 5.9% (n = 310,000) | AID 504832
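Firefly luciferase activity from engineered P. falciparum reports growth; inhibitors lower the luminescent signal. Cultures contained 2% hematocrit erythrocytes at 0.1% final parasitemia.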
Pf growth 96h – P. falciparum growth inhibition at 96 hours. P. falciparum luciferase reporter growth, 96 h. Potency, µM (series often up to 28.7 µM), hits mostly inhibitors. actives 6.9% (n = 320,000)
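Two-generation exposure (96 h) targets delayed-death phenotype. Reporter parasites carrying integrated firefly luciferase, in red cells at 2% hematocrit and 0.05% parasitemia final, kept at 37 C, 5% CO2; luminescence loss indicates inhibition.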
Giardia FBPA inh – blocks Giardia fructose-bisphosphate aldolase activity; A8B2U2; purified Giardia FBPA; Potency, µM (highest dose often 59.6 µM), usual class: inhibitors; actives 0.71% (n = 290,000); AID 2451; also: nearly all actives have a fitted effect of over 55% in size
Target sequence (A8B2U2 whole entry, looked up): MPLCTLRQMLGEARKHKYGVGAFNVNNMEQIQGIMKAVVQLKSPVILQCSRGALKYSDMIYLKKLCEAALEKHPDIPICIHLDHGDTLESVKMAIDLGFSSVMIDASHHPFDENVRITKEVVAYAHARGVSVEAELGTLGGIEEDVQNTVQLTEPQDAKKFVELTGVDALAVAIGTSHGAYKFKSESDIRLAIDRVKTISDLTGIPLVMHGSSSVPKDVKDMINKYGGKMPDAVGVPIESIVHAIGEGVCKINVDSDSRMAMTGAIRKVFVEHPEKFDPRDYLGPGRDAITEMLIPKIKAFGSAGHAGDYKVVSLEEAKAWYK
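Giardia FBPA (40 nM reagent) was preincubated 10 min at RT with compound (up to 57.5 uM final), then substrate plus GAPDH/TPI/NAD/arsenate coupling system with diaphorase/resazurin was added; resorufin fluorescence (525/598 nm) was read after 20 min.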
Shiga toxin inh – inhibitors of Shiga toxin in Vero cells; Vero cells, Shiga toxin protein synthesis inhibition reporter; actives 9.2% (n = 290,000); inhibition, % at 38.7 µM; in the data active = inhibition mostly above about 28%, no sharp cut-off; inactive = mostly below about 43%
NS1 function inh – inhibitors of influenza NS1 protein function; actives 0.4% (n = 270,000); Potency, µM (highest dose often 46.1 µM); calls by dose curve; also: actives are rising curves; nearly all actives have a fitted effect of over 50% in size
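Read-out: OD600 growth recovery of NS1-expressing budding yeast. Cells grown overnight at 30C in -URA glucose medium, washed, resuspended and diluted 1:100 in 2% galactose assay medium, pH 6.0. Same strain lacking NS1 served as positive control.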
A number is an active result; [ ] = dose if it differs, or a comment. Unless noted, calls follow the shape of the dose curve; as a rule, active = well fitted curve in the direction sought with a large enough effect; inconclusive = small, poorly fitted or top-dose-only effect, or another doubt; inactive = no such curve, though single readings can be large; an effect the other way counts as inactive or inconclusive.

For COC(=O)c1cn(C)c2ccc(S(=O)(=O)N3CCOCC3)cc2c1=O the results were CHX counter inactive, Pf growth 48h inactive, Pf growth 96h inactive, Giardia FBPA inh inactive and Shiga toxin inh inactive.
Oc1ccc(Br)cc1C1Nc2ccccc2S1 (centres undefined) was read as CHX counter inactive, Pf growth 96h inconclusive, Giardia FBPA inh inactive, Shiga toxin inh inactive and NS1 function inh inactive.
For COCCNC(=O)CCN1N=C(c2ccccc2)CCC1=O the results were CHX counter inactive, Pf growth 48h inactive[0.00184 µM], Pf growth 96h inconclusive, Giardia FBPA inh inactive, Shiga toxin inh inactive and NS1 function inh inactive.
Screening c1ccc(-c2ccc(-c3ccc(C4=NCCN4)cc3)o2)cc1 returned NS1 function inh inactive.
Screening O=c1c2ccccc2nnn1COc1cccc2ccccc12 returned CHX counter 45, Pf growth 48h inactive, Pf growth 96h inactive, Giardia FBPA inh inconclusive and Shiga toxin inh 143.
For O=C(N/N=C/c1ccc(Cl)cc1)Nc1ccccc1 the results were CHX counter 39.3, Pf growth 48h inactive, Pf growth 96h inactive, Shiga toxin inh 50.0 and NS1 function inh inactive.
CCOc1ccc(Nc2nc3c(c(=O)[nH]2)CCCC3)cc1 was read as CHX counter inactive, Pf growth 48h 2.3µM, Pf growth 96h inactive, Giardia FBPA inh inactive, Shiga toxin inh inactive and NS1 function inh inactive.
Screening C=CCNS(=O)(=O)c1ccc(OCC(=O)OCC)cc1 returned CHX counter inactive, Pf growth 48h inactive, Pf growth 96h 2.3µM, Giardia FBPA inh inactive, Shiga toxin inh inactive and NS1 function inh inactive.
Screening O=C(/C=C/c1ccco1)NC1CCCC1 returned CHX counter inactive, Pf growth 48h inactive, Pf growth 96h inconclusive, Giardia FBPA inh inactive, Shiga toxin inh inactive and NS1 function inh inactive.
Screening COc1ccc2c(c1)OC[C@H]1[C@H]2N2C(=O)CN(Cc3ccco3)C(=O)[C@@]2(C)[C@H]1c1ccccc1 returned Pf growth 48h inconclusive and Pf growth 96h 9.3µM.
CC(=O)N1CCc2c(sc(NC(=O)CN3C(=O)c4ccccc4C3=O)c2C(N)=O)C1 was read as CHX counter inactive, Pf growth 48h inactive, Pf growth 96h inactive, Giardia FBPA inh inactive, Shiga toxin inh inactive and NS1 function inh inactive.
Cn1c(C(=O)N2CCN(Cc3ccc4c(c3)OCO4)CC2)cc2sccc21 was read as CHX counter inactive, Pf growth 48h inconclusive, Pf growth 96h 10.4µM, Giardia FBPA inh inactive, Shiga toxin inh inactive and NS1 function inh inactive.
Screening CCCC1=[N+](CC(=O)c2ccc(Br)cc2)CCn2cccc21 returned CHX counter inactive, Pf growth 48h 12µM, Pf growth 96h inconclusive, Giardia FBPA inh inactive, Shiga toxin inh inactive and NS1 function inh inactive.
`COc1ccc(/C(N)=N/OC(=O)c2cccc([N+](=O)[O-])c2C)cc1` gave CHX counter inactive, Pf growth 48h inconclusive, Pf growth 96h inactive, Giardia FBPA inh inactive, Shiga toxin inh inactive and NS1 function inh inactive.
Screening O=[N+]([O-])c1ccc2c3n([n+]([O-])c2c1)CCN=C3c1ccc(Cl)cc1 returned Pf growth 48h 12µM and Pf growth 96h inconclusive.
Screening NCCCC[C@H](NC(=O)C1CCNCC1)c1nnc(CN)o1 returned CHX counter inactive, Pf growth 48h inactive, Pf growth 96h inactive, Giardia FBPA inh inactive, Shiga toxin inh inactive and NS1 function inh inactive.
Screening COc1ccc(-c2csc3ncnc(Oc4cccc5ccc(C)nc45)c23)cc1 returned CHX counter inactive, Pf growth 48h inconclusive, Pf growth 96h inconclusive, Giardia FBPA inh inactive, Shiga toxin inh inactive and NS1 function inh inactive.
CN(c1ccc(F)cc1)S(=O)(=O)c1ccc(Cl)c(C(=O)OCC(=O)NCc2ccco2)c1 was read as CHX counter inactive, Pf growth 48h inactive, Pf growth 96h inactive, Giardia FBPA inh inactive and Shiga toxin inh inactive.
Screening Cc1ccc(-c2c[n+](CC(=O)Nc3nc(-c4ccccc4)cs3)c3n2CCC3)cc1 returned CHX counter inactive, Pf growth 48h inconclusive, Pf growth 96h inconclusive, Giardia FBPA inh inactive, Shiga toxin inh inactive and NS1 function inh inactive.
Screening CC(/C=C/c1ccco1)=N\NC(=O)CNc1ccc2ccccc2c1 returned CHX counter inactive, Pf growth 48h inactive, Pf growth 96h inconclusive, Giardia FBPA inh inconclusive and Shiga toxin inh inactive.
